# Data reported in ChEMBL document CHEMBL1961873, “Compounds: GSK PKIS; Assays: Nanosyn kinase panel” (2012).
# Key:
# [1] = molecular target: T1, Mitogen-activated protein kinase 12 (Homo sapiens) (UniProt P53778); details: at 1 µM;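 further: values are averaged p38gamma kinase inhibition readings, compounds tested at 1 µM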
# T1 sequence (whole entry): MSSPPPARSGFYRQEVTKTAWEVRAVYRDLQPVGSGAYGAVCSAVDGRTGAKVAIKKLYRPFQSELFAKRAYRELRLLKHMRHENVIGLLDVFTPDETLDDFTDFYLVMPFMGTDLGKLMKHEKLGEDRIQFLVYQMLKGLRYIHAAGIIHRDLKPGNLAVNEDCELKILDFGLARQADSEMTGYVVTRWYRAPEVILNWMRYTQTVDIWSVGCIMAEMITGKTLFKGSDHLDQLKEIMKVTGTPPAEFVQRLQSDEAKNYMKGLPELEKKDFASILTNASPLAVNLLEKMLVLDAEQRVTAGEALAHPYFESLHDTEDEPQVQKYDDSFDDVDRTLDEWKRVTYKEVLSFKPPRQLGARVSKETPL
# [2] = molecular target: SRSF protein kinase 1 (Homo sapiens) (UniProt Q96SB4); details: at 0.1 µM
# [3] = molecular target: SRSF protein kinase 1 (Homo sapiens) (UniProt Q96SB4); details: at 1 µM
# [4] = molecular target: Phosphatidylinositol 4,5-bisphosphate 3-kinase catalytic subunit alpha isoform (Homo sapiens) (UniProt P42336); details: at 0.1 µM
# [5] = molecular target: Phosphatidylinositol 4,5-bisphosphate 3-kinase catalytic subunit alpha isoform (Homo sapiens) (UniProt P42336); details: at 1 µM
# [6] = molecular target: T2, Phosphatidylinositol 4,5-bisphosphate 3-kinase catalytic subunit delta isoform (Homo sapiens) (UniProt O00329); details: at 0.1 µM
# T2 sequence (whole entry): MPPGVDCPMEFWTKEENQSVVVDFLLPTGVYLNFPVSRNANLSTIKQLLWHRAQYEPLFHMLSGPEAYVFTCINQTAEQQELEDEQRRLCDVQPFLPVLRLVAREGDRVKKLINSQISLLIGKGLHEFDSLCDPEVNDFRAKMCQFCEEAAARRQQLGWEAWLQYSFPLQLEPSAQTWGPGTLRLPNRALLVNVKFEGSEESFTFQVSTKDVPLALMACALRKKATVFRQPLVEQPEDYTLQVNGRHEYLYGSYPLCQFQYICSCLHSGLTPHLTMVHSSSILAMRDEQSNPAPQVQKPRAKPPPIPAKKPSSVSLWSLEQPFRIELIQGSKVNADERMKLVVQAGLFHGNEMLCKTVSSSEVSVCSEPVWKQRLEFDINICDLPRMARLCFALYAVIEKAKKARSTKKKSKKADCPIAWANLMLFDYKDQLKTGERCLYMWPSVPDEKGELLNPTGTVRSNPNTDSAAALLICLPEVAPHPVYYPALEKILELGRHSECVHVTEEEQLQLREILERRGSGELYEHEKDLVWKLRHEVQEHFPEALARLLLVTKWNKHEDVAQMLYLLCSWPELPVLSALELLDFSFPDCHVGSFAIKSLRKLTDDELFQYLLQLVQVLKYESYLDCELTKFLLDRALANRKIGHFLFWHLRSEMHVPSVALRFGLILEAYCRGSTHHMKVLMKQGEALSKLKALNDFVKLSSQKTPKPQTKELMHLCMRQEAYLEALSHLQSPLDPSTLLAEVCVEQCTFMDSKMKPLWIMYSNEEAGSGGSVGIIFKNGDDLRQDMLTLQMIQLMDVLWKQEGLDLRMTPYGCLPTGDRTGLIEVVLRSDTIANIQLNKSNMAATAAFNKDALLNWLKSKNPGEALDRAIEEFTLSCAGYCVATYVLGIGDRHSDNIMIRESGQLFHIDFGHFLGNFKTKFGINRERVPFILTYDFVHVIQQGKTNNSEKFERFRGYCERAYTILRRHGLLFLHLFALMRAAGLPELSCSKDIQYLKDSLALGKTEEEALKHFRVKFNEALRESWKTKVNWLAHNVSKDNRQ
# [7] = molecular target: T2, Phosphatidylinositol 4,5-bisphosphate 3-kinase catalytic subunit delta isoform (Homo sapiens); details: at 1 µM
# [8] = molecular target: Phosphatidylinositol 4-kinase beta (Homo sapiens) (UniProt Q9UBF8); details: at 0.1 µM
# [9] = molecular target: Phosphatidylinositol 4-kinase beta (Homo sapiens) (UniProt Q9UBF8); details: at 1 µM
# [10] = molecular target: Sphingosine kinase 1 (Homo sapiens) (UniProt Q9NYA1); details: at 0.1 µM
# [11] = molecular target: Sphingosine kinase 1 (Homo sapiens) (UniProt Q9NYA1); details: at 1 µM
# [12] = molecular target: T3, Sphingosine kinase 2 (Homo sapiens) (UniProt Q9NRA0); details: at 0.1 µM
# T3 sequence (whole entry): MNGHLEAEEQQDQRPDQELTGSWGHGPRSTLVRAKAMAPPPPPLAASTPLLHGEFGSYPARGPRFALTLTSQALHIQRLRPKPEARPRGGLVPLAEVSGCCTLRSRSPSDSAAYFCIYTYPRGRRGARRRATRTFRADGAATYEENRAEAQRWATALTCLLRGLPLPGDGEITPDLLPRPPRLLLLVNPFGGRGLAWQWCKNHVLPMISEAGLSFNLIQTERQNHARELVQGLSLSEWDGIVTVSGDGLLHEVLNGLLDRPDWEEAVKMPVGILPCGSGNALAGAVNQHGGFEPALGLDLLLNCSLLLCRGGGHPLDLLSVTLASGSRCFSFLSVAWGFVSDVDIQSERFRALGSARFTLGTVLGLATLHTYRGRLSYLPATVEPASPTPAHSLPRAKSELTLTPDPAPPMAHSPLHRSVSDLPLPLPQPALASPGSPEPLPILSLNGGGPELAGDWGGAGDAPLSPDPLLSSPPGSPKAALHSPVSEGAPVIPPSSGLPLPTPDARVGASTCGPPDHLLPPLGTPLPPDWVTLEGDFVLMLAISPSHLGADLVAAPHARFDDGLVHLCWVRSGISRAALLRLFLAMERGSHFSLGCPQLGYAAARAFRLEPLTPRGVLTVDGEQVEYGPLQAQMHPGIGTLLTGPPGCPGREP
# [13] = molecular target: T3, Sphingosine kinase 2 (Homo sapiens); details: at 1 µM
# [14] = molecular target: Casein kinase II subunit alpha (Homo sapiens) (UniProt P68400); details: at 0.1 µM
# [15] = molecular target: Casein kinase II subunit alpha (Homo sapiens) (UniProt P68400); details: at 1 µM
# [16] = molecular target: T4, Inhibitor of nuclear factor kappa-B kinase subunit alpha (Homo sapiens) (UniProt O15111); details: at 0.1 µM
# T4 sequence (whole entry): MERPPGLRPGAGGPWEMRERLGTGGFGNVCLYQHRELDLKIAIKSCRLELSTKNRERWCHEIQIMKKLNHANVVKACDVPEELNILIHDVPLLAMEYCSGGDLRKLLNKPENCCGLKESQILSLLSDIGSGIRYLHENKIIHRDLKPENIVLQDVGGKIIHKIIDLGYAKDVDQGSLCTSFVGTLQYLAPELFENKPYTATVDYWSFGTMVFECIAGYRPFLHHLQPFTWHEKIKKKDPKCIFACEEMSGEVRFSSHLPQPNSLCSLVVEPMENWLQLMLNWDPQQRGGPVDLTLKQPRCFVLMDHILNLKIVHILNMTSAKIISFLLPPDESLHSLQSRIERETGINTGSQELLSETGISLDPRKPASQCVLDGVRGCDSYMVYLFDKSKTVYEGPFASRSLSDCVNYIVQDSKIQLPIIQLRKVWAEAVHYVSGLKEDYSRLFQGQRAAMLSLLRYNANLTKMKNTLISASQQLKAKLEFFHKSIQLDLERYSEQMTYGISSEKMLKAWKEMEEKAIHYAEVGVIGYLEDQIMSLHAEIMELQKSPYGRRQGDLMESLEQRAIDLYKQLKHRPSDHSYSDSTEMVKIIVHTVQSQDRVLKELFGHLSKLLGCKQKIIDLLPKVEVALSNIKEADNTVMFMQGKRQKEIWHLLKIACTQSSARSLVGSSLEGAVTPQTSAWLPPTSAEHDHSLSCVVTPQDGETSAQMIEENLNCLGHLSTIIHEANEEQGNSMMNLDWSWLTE
# [17] = molecular target: T4, Inhibitor of nuclear factor kappa-B kinase subunit alpha (Homo sapiens); details: at 1 µM
# [18] = molecular target: T5, Inhibitor of nuclear factor kappa-B kinase subunit beta (Homo sapiens) (UniProt O14920); details: at 0.1 µM
# T5 sequence (whole entry): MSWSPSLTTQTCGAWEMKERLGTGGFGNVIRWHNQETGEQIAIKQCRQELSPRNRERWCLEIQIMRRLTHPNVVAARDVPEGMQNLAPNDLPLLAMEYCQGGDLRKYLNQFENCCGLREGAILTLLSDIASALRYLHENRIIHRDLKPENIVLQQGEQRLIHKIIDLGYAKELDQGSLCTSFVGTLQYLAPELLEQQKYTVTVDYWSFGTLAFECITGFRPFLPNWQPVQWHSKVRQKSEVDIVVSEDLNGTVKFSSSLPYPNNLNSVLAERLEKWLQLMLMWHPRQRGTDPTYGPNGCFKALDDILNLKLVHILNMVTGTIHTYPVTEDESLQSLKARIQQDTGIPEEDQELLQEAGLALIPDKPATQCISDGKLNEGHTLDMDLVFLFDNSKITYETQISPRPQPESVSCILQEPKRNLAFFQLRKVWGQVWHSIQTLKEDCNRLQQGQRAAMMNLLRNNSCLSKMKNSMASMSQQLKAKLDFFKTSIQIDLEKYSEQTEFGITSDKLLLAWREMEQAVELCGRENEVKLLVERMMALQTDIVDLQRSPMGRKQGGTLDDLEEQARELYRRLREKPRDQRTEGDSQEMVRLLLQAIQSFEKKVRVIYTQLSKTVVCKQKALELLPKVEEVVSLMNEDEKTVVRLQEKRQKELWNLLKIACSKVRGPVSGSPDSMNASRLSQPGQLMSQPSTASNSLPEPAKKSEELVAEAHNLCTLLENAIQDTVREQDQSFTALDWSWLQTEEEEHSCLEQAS
# [19] = molecular target: T5, Inhibitor of nuclear factor kappa-B kinase subunit beta (Homo sapiens); details: at 1 µM
# [20] = molecular target: T6, Inhibitor of nuclear factor kappa-B kinase subunit epsilon (Homo sapiens) (UniProt Q14164); details: at 0.1 µM;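 further: mean inhibition of IKKε reported, from the GSK PKIS dataset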
# T6 sequence (whole entry): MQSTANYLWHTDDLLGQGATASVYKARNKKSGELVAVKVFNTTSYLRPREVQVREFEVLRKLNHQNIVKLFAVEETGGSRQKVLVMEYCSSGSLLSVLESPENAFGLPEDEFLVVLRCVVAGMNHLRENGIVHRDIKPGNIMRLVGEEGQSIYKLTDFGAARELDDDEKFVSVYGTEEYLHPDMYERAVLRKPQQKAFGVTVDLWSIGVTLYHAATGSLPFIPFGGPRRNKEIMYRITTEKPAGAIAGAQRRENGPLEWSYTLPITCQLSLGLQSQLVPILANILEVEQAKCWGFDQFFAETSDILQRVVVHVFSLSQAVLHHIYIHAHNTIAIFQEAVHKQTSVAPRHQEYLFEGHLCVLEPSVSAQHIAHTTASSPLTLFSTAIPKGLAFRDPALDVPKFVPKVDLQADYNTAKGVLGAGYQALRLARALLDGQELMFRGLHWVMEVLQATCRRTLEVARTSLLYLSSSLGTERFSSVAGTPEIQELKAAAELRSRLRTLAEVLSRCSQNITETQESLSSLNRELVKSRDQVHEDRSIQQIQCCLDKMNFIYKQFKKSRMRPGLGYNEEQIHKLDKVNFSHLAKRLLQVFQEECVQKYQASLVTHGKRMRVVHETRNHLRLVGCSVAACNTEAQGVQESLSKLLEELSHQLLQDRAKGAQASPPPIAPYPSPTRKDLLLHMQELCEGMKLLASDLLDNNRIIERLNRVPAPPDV
# Chain of SRSF protein kinase 1 (Homo sapiens) (Q96SB4 whole entry, canonical isoform): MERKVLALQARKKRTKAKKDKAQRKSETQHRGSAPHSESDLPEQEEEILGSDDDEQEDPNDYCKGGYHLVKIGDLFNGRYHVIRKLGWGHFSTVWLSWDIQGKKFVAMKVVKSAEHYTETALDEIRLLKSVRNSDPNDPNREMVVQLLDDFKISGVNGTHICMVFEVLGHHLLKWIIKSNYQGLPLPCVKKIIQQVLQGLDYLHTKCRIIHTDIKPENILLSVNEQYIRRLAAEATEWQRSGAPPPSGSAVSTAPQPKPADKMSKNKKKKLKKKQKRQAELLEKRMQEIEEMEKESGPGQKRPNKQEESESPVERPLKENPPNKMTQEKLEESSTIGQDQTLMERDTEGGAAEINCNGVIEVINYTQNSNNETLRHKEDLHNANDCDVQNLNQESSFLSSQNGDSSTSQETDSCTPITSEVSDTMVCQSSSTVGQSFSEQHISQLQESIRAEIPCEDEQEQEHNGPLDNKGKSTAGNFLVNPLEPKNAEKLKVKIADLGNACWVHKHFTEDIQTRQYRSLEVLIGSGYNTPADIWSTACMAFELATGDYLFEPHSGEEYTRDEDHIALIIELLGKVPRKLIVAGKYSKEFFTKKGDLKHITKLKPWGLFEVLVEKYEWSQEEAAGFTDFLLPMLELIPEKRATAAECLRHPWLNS
# Chain of Sphingosine kinase 1 (Homo sapiens) (Q9NYA1 whole entry): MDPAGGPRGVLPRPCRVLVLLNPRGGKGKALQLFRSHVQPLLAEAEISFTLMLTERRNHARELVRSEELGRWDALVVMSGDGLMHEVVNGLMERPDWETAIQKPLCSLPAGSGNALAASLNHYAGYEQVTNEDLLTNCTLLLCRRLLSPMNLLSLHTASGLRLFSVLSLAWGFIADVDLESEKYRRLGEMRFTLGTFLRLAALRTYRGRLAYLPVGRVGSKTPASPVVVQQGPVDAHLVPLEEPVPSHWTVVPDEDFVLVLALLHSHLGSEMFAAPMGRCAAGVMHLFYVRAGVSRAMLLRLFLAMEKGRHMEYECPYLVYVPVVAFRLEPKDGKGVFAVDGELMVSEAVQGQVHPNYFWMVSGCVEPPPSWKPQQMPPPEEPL
# Chain of Phosphatidylinositol 4,5-bisphosphate 3-kinase catalytic subunit alpha isoform (Homo sapiens) (P42336 whole entry, canonical isoform): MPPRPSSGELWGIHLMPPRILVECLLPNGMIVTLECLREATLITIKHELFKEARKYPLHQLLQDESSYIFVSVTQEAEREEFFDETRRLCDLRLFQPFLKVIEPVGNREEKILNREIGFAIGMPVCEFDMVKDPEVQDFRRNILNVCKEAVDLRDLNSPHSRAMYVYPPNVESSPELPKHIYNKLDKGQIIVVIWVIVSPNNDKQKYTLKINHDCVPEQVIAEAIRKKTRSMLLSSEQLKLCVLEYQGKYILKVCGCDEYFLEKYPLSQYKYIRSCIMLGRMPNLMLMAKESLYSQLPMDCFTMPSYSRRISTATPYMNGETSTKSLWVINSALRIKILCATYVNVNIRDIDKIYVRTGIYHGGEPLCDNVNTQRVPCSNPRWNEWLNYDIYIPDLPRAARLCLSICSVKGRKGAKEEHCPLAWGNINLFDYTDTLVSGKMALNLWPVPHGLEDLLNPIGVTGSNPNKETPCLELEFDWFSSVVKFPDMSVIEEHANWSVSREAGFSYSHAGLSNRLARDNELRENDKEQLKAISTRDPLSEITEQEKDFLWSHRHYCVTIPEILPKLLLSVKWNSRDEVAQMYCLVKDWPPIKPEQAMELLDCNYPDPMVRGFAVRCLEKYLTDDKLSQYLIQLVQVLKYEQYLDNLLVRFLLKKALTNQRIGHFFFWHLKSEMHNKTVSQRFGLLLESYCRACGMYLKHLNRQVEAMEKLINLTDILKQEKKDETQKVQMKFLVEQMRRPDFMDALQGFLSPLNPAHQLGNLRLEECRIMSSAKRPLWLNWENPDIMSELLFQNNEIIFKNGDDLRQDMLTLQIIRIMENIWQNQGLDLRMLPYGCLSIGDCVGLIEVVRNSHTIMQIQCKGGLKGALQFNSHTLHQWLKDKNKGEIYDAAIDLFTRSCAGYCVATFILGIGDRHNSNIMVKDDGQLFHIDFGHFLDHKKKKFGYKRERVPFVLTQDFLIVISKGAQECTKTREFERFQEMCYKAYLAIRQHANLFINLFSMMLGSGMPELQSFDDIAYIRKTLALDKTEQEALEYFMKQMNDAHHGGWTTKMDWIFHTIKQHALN
# Chain of Phosphatidylinositol 4-kinase beta (Homo sapiens) (Q9UBF8 2-816 limits assumed): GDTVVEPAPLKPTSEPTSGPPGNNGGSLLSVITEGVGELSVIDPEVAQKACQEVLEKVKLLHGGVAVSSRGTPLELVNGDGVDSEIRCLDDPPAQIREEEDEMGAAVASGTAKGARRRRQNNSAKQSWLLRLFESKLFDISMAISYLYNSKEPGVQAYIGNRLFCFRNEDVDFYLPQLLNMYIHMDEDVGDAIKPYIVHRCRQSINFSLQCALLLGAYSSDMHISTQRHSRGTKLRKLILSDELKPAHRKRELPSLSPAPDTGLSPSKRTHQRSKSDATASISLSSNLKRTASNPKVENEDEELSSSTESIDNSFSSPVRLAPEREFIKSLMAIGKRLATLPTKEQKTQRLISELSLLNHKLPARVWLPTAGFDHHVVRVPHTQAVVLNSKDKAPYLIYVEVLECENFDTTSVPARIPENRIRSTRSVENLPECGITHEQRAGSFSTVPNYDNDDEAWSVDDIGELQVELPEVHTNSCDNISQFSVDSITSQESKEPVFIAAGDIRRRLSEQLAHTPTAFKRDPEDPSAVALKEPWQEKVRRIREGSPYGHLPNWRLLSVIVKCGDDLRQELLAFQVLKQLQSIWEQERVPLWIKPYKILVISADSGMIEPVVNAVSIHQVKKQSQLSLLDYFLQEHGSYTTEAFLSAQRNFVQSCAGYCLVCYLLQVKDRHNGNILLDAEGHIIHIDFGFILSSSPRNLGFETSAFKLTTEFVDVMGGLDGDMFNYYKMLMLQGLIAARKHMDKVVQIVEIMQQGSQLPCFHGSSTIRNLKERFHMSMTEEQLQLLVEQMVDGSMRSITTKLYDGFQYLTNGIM
# Chain of Casein kinase II subunit alpha (Homo sapiens) (P68400 whole entry, looked up): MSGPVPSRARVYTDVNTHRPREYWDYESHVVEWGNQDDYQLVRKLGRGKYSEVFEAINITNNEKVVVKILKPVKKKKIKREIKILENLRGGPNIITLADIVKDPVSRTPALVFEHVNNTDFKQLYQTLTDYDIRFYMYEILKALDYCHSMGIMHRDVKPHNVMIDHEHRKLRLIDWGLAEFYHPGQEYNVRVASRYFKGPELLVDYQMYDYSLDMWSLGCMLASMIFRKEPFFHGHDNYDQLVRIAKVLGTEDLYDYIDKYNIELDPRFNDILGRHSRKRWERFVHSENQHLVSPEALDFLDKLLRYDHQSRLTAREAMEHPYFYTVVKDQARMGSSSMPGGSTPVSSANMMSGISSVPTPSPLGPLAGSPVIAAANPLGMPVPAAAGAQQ
Structure (SMILES),inhibition [1] [%],inhibition [2] [%],inhibition [3] [%],inhibition [4] [%],inhibition [5] [%],inhibition [6] [%],inhibition [7] [%],inhibition [8] [%],inhibition [9] [%],inhibition [10] [%],inhibition [11] [%],inhibition [12] [%],inhibition [13] [%],inhibition [14] [%],inhibition [15] [%],inhibition [16] [%],inhibition [17] [%],inhibition [18] [%],inhibition [19] [%],inhibition [20] [%]
CC(C)COC(=O)c1ccc2c(c1)/C(=C/Nc1ccc(S(N)(=O)=O)cc1)C(=O)N2,-0.52,-0.82,-1.99,3.8,-1.43,0.18,2.64,4.22,-2.78,2.57,1.92,-0.06,-0.44,7.86,47.2,-1.06,3.25,-0.4,6.93,46.2
CNC(=O)c1cccc(C#Cc2cncnc2Nc2ccc(OCc3cccc(F)c3)c(Cl)c2)c1,-0.21,-1.88,0.32,0.38,-2.56,0.74,-1.1,1.78,1.45,0.36,2.62,0.55,-7.19,2.99,10.1,-3.42,-9.45,0.53,-0.35,4.53
Nc1nc(-c2ccc(F)cc2)c(-c2ccc3ncccc3n2)s1,2.9,-1.42,1.42,7.33,20.4,7.18,32.8,8.12,7.23,0.08,-1.38,-1.13,-1.05,6.47,13,2.92,5.46,5.24,4.99,6.57
CCn1c(-c2nonc2N)nc2cnc(Oc3cccc(NC(=O)c4ccc(N(C)C)cc4)c3)cc21,1.5,-1.72,-1.86,-0.72,0.76,0.62,1.65,-0.87,2.47,-2.61,-3.07,0,2.32,0.64,0.04,5.93,2.52,2.96,1.85,3.07
Cc1cccc(Nc2ncc(-c3ccccc3)o2)c1,4.77,-2.35,0.2,0.69,-0.17,0.73,1.52,1.05,2.54,1,3.75,0.62,-1.72,4.16,3.49,3.87,7.95,4.82,5.08,5.18
